Methyltransferases – Primary Screen for Target Class Profiling of Small Molecule Inhibitors of Methyltransferases. calls only at 40 µM. AID 1745853, 2022. purified enzyme, MTase-Glo SAH luminescence; active compounds read low. 25,000 compounds, 3.9% hits; call rule not given here
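Each enzyme was assayed with SAM and its substrate. SAH formation detected by MTase-Glo luminescence; single-point 40 uM screen[…].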
Numbers without * were called inactive; ! = a repeat was not active. Only a selection was taken, and hits are over-represented in it overall. On the % scale 0 is the no-effect control and ±100 the full control effect.

CCOC(=O)c1ccc2c(c1)[C@@H]1C=CC[C@@H]1[C@H](c1ccc(C(C)C)cc1)N2 was read as Methyltransferases inactive.
`CC(C)Cn1c(=O)c2ccc(C(=O)NC(C)C)cc2n2c(SCc3cccc(Cl)c3)nnc12` gave Methyltransferases inactive.
Screening O=[S+]([O-])(NCC1CN(Cc2ccc3[nH]ccc3c2)CC12CN(c1ccccc1)C2)c1ccccc1 (stereo not drawn) returned Methyltransferases inactive.
Screening O=C(/C=C/c1ccc(O)c(O)c1)O[C@@H]1[C@@H](O)[C@H](OC2CCCCC2O)O[C@H](CO)[C@H]1O (stereo partly drawn) returned Methyltransferases inactive.
CC1(C)CC[C@]2(C(=O)O)CC[C@]3(C)C(=CCC4[C@@]5(C)C[C@@H](O)[C@H](O)C(C)(C)C5CC[C@]43C)[C@@H]2[C@@H]1O (stereo partly drawn) was read as Methyltransferases inactive.
`CC1(C(=O)NC2CCCCC2)Cn2c(cc3ccccc32)C(=O)N1Cc1ccc(F)cc1` (stereo not drawn) gave Methyltransferases inactive.
For C/C=C/c1cc(OC)c2c(c1)[C@@H](C)[C@@H](c1ccc(O)c(OC)c1)O2 the results were Methyltransferases active.
For N#Cc1cnc2cnc(NCc3cccnc3)cc2c1Nc1ccc(F)c(Cl)c1 the results were Methyltransferases active.
Screening CC(C)CCNC(=O)CCc1nnc2n(Cc3ccc(Cl)cc3)c(=O)c3ccccc3n12 returned Methyltransferases inactive.
Screening CCCn1c(=O)c2ccc(C(=O)NC(C)CC)cc2n2c(=O)n(CC(=O)Nc3ccc(C)cc3)nc12 (stereo not drawn) returned Methyltransferases inactive.
Screening OCCN1CCN(c2ccc(-c3nc(-c4cccc(C(F)(F)F)c4)no3)cn2)CC1 returned Methyltransferases inactive.
CN1CCN(Cc2ccc(NC(=O)Nc3ccc(Oc4cc(NC(=O)C5CC5)ncn4)cc3)cc2C(F)(F)F)CC1 was read as Methyltransferases active.
`CCCN1C(=O)c2cc3ccc(OC)cc3n2CC1(C)C(=O)NC1CCCCC1` (stereo not drawn) gave Methyltransferases inactive.
`CCOC(=O)c1cc2n(n1)CC(C)(C(=O)NCc1ccccc1)N(Cc1cccc(CC)c1)C2=O` (stereo not drawn) gave Methyltransferases inactive.
`C/C=C1\[C@H](O[C@@H]2O[C@H](CO)[C@@H](O)[C@H](O)[C@H]2O)OC=C(C(=O)OC)[C@H]1CC(=O)O` gave Methyltransferases inactive.
`COc1cc(N2CCC(N3CCN(C)CC3)CC2)ccc1Nc1ncc(Cl)c(Nc2ccccc2S(=O)(=O)C(C)C)n1` gave Methyltransferases active.
For COc1ccc(-c2cc3n(n2)CC(C)(C(=O)NCc2ccccc2)N(c2ccc(C)cc2C)C3=O)cc1 (stereo not drawn) the results were Methyltransferases inactive.
For CCNC(=O)NCCc1noc(-c2ccncc2)n1 the results were Methyltransferases inactive.
`COc1cc(Nc2nc3c(S(=O)(=O)c4ccc(C)cc4)nnn3c3ccccc23)cc(OC)c1` gave Methyltransferases inactive.
`Cn1nc2n(Cc3ccccc3)c(=O)c3ccc(C(=O)NC4CCCC4)cc3n2c1=O` gave Methyltransferases inactive.
Screening O=C(CCCn1nc(-c2ccccc2)c2cc(Cl)ccc21)N1CCN(c2ccccn2)CC1 returned Methyltransferases inactive.
For N#Cc1cnc2c(Cl)cc(NCc3cn(CCN4CCCCCC4)nn3)cc2c1Nc1ccc(F)c(Cl)c1 the results were Methyltransferases active.
For CCc1cc2c(cc3n2CC(C)(C(=O)NC2CCCCCC2)N(c2cc(C)ccc2C)C3=O)s1 (stereo not drawn) the results were Methyltransferases inactive.
Screening CC(C)Cn1c(=O)c2ccc(C(=O)NC3CCCC3)cc2n2c(=O)n(CC(=O)N(C)c3ccccc3)nc12 returned Methyltransferases inactive.
`Cc1[nH]c(/C=C2\C(=O)Nc3ccc(S(=O)(=O)N(C)c4cccc(Cl)c4)cc32)c(C)c1C(=O)N1CCN(C)CC1` gave Methyltransferases active.
`CCCCN1C(=O)c2cc(C(=O)Nc3ccc(C)c(C)c3)nn2CC1(C)C(=O)NC1CCCC1` (stereo not drawn) gave Methyltransferases inactive.
Cc1cnc(CC2CCN(C(=O)Nc3ccc4c(c3)OCCO4)C2)n1C1CC1 (stereo not drawn) was read as Methyltransferases inactive.
Screening O=C(CCc1nnc2n(Cc3ccccc3)c(=O)c3ccccc3n12)NCCc1ccc(Cl)cc1 returned Methyltransferases inactive.
Screening CCOC(=O)c1cc2n(n1)CC(C)(C(=O)NC1CCCCC1)N(c1cc(Cl)ccc1C)C2=O (stereo not drawn) returned Methyltransferases inactive.
`O=C(NC1CCCCC1)c1ccc2c(=O)n(Cc3ccccc3)c3n[nH]c(=O)n3c2c1` gave Methyltransferases inactive.
O=C(CCc1nnc2n(Cc3ccc(Cl)cc3)c(=O)c3ccccc3n12)NCCN1CCCC1 was read as Methyltransferases active.
For CN1C(=O)c2cccn2CC1C(=O)NC1CCCC1 (stereo not drawn) the results were Methyltransferases inactive.
`Cc1cccc(N2CCN(S(=O)(=O)c3ccc4c(c3)n(C)c(=O)n4C)CC2C)c1` (stereo not drawn) gave Methyltransferases inactive.
C[C@@H]1CN(c2c(F)c(F)c3c(=O)c(C(=O)O)cn(C4CC4)c3c2F)C[C@H](C)N1 was read as Methyltransferases inactive.
Screening COc1ccccc1C(=O)N1CCCCCC1CN1CCc2ccccc2C1 (stereo not drawn) returned Methyltransferases inactive.
`Cc1ccncc1C(=O)N1CCCn2ccnc2C1c1ccccc1` (stereo not drawn) gave Methyltransferases inactive.
COc1ccccc1CNC(=O)C1(C)Cn2nc(-c3ccccc3)cc2C(=O)N1CCc1ccc(SC)cc1 (stereo not drawn) was read as Methyltransferases inactive.
For C=C[C@H]1[C@H](O[C@@H]2O[C@H](CO)[C@@H](O)[C@H](O)[C@H]2O)OC=C(C(=O)OC)[C@H]1C/C=C(/C=O)[C@@H]1C(C(=O)OC)=CO[C@@H](O[C@@H]2O[C@H](CO)[C@@H](O)[C@H](O)[C@H]2O)[C@@H]1C=C the results were Methyltransferases active.
Screening C=CC(=O)Nc1cccc(Nc2nc(Nc3ccc(Oc4ccnc(C(=O)NC)c4)cc3)ncc2F)c1 returned Methyltransferases active.
`Cc1ccc(NC(=O)Cn2nc3n(C)c(=O)c4ccc(C(=O)NC5CCCC5)cc4n3c2=O)c(C)c1` gave Methyltransferases inactive.
For Cc1cnc(C2CCOCC2)n1CCN the results were Methyltransferases inactive.
Cc1ncsc1CCC(=O)N1CC[C@@H]2[C@@H](CCC(=O)N2CCN)C1 was read as Methyltransferases inactive.
CCCCCc1ccc(/C=C/C(=O)Nc2cc(Cl)ccc2C(=O)O)cc1 was read as Methyltransferases active.
Screening COc1cc2c(cc1OC)N1C(=O)C[C@@]34C=CC[N@+]5([O-])CC[C@H]2[C@H](CC3)[C@@]145 returned Methyltransferases inactive.
Clc1cccc(-c2nnn3c2nc(NCc2ccc4c(c2)OCO4)c2ccccc23)c1 was read as Methyltransferases inactive.
O=c1c2ccccc2n2c(-c3ccc(O)cc3)nnc2n1Cc1ccc(F)cc1 was read as Methyltransferases inactive.
Screening COc1ccc(OC)c(CCNC(=O)CCc2nnc3n(Cc4ccc(F)cc4)c(=O)c4ccccc4n23)c1 returned Methyltransferases inactive.
`CC(C)CCn1c(=O)c2ccc(C(=O)NC3CCCC3)cc2n2c(=O)n(Cc3ccc(Cl)cc3)nc12` gave Methyltransferases inactive.
CN1C[C@H](O)C[C@H]1c1nnc2n1CCN(C(=O)Cc1cccc(F)c1)CC2 was read as Methyltransferases inactive.
